# In the supplement of paper PMC8728848:
# This excerpt belongs to a sample that is enriched for the strongest signals.
# What was measured:
# Experiment in all cases: glycan array binding signal (z-score within array); higher = stronger binding
# Conditions in all cases: glycan notation: IUPAC condensed, linker removed
# [1] = target: GalNAc(b1-3)Gal(a1-4)Gal(b1-4)GlcNAc(b1-3)Gal(b1-4)Glc
# Method in brief: (§1)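 The binding signal is a Z-score computed within each array. Data were drawn from 3228 arrays in the Consortium for Functional Glycomics database, restricted to those with a known protein sequence. Scores were averaged over arrays of the same protein sequence at different concentrations or buffers, and over linkers, and negative values can be taken as non-binding.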
# GalNAc(b1-4)Gal(b1-4)Glc = target: GalNAc(b1-4)Gal(b1-4)Glc
# Method in brief: as §1
# GalNAc6S(b1-4)GlcNAc = target: GalNAc6S(b1-4)GlcNAc
# Method in brief: as §1
# [2] = target: GlcNAc(a1-4)Gal(b1-4)GalNAc
# Method in brief: as §1
# [3] = target: GlcNAc(a1-4)Gal(b1-4)GlcNAc
# Method in brief: as §1
# [4] = target: GlcNAc(a1-4)Gal(b1-4)GlcNAc(b1-3)Gal(b1-4)GlcNAc(b1-3)Gal(b1-4)GlcNAc
# Method in brief: as §1
# [5] = target: GlcNAc(b1-2)Man(a1-3)[GlcNAc(b1-2)Man(a1-6)]Man(b1-4)GlcNAc(b1-4)[Fuc(a1-6)]GlcNAc
# Method in brief: as §1
# [6] = target: GlcNAc(b1-2)Man(a1-3)[GlcNAc(b1-4)][GlcNAc(b1-2)Man(a1-6)]Man(b1-4)GlcNAc(b1-4)[Fuc(a1-6)]GlcNAc
# Method in brief: as §1
# [7] = target: Man(a1-3)[Man(a1-6)]Man(a1-6)[Man(a1-3)]Man(b1-4)GlcNAc(b1-4)GlcNAc
# Method in brief: as §1
# Man(b1-4)GlcNAc = target: Man(b1-4)GlcNAc
# Method in brief: as §1
# [8] = target: Neu5Ac(a2-3)Gal(b1-3)GalNAc(b1-3)Gal(a1-4)Gal(b1-4)Glc
# Method in brief: as §1
# [9] = target: Neu5Ac(a2-3)Gal(b1-4)GlcNAc(b1-2)Man(a1-3)[GlcNAc(b1-4)][Neu5Ac(a2-3)Gal(b1-4)GlcNAc(b1-2)Man(a1-6)]Man(b1-4)GlcNAc(b1-4)GlcNAc
# Method in brief: as §1
# [10] = target: Neu5Ac(a2-3)Gal(b1-4)GlcNAc(b1-3)Gal(b1-4)GlcNAc(b1-3)Gal(b1-4)GlcNAc(b1-2)Man(a1-3)[Neu5Ac(a2-3)Gal(b1-4)GlcNAc(b1-3)Gal(b1-4)GlcNAc(b1-3)Gal(b1-4)GlcNAc(b1-2)Man(a1-6)]GalNAc
# Method in brief: as §1
# [11] = target: Neu5Ac(a2-3)Gal(b1-4)GlcNAc(b1-3)[Neu5Ac(a2-3)Gal(b1-4)GlcNAc(b1-6)]GalNAc
# Method in brief: as §1
# Neu5Ac(a2-3)GalNAc = target: Neu5Ac(a2-3)GalNAc
# Method in brief: as §1
# [12] = target: Neu5Ac(a2-3)[GalNAc(b1-4)]Gal(b1-4)GlcNAc
# Method in brief: as §1
# [13] = target: Neu5Ac(a2-6)Gal(b1-4)GlcNAc(b1-2)Man(a1-3)[Man(a1-6)]Man(b1-4)GlcNAc(b1-4)GlcNAc
# Method in brief: as §1
# [14] = target: Neu5Ac(a2-6)Gal(b1-4)GlcNAc(b1-2)Man(a1-6)[Man(a1-3)]Man(b1-4)GlcNAc(b1-4)GlcNAc
# Method in brief: as §1
# [15] = target: Neu5Ac(a2-6)Gal(b1-4)GlcNAc(b1-2)[Neu5Ac(a2-6)Gal(b1-4)GlcNAc(b1-4)]Man(a1-3)[GlcNAc(b1-4)][Neu5Ac(a2-6)Gal(b1-4)GlcNAc(b1-4)Man(a1-6)]Man(b1-4)GlcNAc(b1-4)GlcNAc
# Method in brief: as §1
# [16] = target: Neu5Ac(a2-6)Gal(b1-4)GlcNAc(b1-3)Gal(b1-4)GlcNAc(b1-3)Gal(b1-4)GlcNAc(b1-2)Man(a1-3)[Neu5Ac(a2-6)Gal(b1-4)GlcNAc(b1-3)Gal(b1-4)GlcNAc(b1-3)Gal(b1-4)GlcNAc(b1-2)Man(a1-6)]GalNAc
# Method in brief: as §1
# [17] = target: Neu5Ac(a2-6)Gal(b1-4)GlcNAc(b1-3)Gal(b1-4)GlcNAc(b1-6)[Gal(b1-3)]GalNAc
# Method in brief: as §1
# [18] = target: Neu5Ac(a2-6)Gal(b1-4)GlcNAc(b1-3)Gal(b1-4)[Fuc(a1-3)]GlcNAc(b1-3)Gal(b1-4)[Fuc(a1-3)]GlcNAc
# Method in brief: as §1
# [19] = target: Neu5Ac(a2-6)Gal(b1-4)GlcNAc(b1-3)GalNAc
# Method in brief: as §1
# [20] = target: Neu5Ac(a2-6)GlcNAc(b1-4)GlcNAc(b1-4)GlcNAc
# Method in brief: as §1
# Neu5Ac(a2-8)Neu5Ac = target: Neu5Ac(a2-8)Neu5Ac
# Method in brief: as §1
# [21] = target: Neu5Ac(a2-8)Neu5Gc(a2-3)Gal(b1-4)GlcNAc
# Method in brief: as §1
# [22] = target: Neu5Gc(a2-3)Gal(b1-4)GlcNAc
# Method in brief: as §1
binder,measurement,setting,value
PX14375F-bfa-539-21-539 (Bacteroides fragilis) (protein) EDFLQKDPPSSPSQSVFWQKKSDFESALAGTYSVMYSGVFSQIMPCLDGLTDNAIVQHSEGTYGWAKTIAQGDLTPNQGGFVTDIYGNCYKGIARVHILMEQLDQYTGSDISADEKKFMLAQCKALRGYFYSWLYQCYKEVPVVTQSLDLNTMYQPKATRAEVLNRVMTDYDEAISELPDKLYSDSQTSGRFTVSAVKALKARILLFDAYDSNGKAISSKMEEVLTLLQSIKGYSLAARVRDNFISEKQLASPEIMFSVRFLRPNLTHSMDLYYGAWAVLDPTRNMVDAFECTDGKPWGESPLTVRPDESILYGNDDALKKAERAKMFMNRDRRLYESVNHSMMANFVDDGFKDEEVQVNESNNKGPTGFSALKYVQPTDVTPGYSTVSDADIVVLRYAHVLLMIAEAENEAHGATTTALNAINEVRTRSGQPAIEAGISQDDLRERIRNEWRIETCFEGLRYFQLKRWKLMDKRVNGVEDPAYPGYIKVYKPAFEFFPIPQSEIDKAGGVLKQDPAYE,glycan array binding signal (z-score),[1],-0.311
same,glycan array binding signal (z-score),GalNAc(b1-4)Gal(b1-4)Glc,0.504
same,glycan array binding signal (z-score),GalNAc6S(b1-4)GlcNAc,-0.468
same,glycan array binding signal (z-score),[2],-0.334
same,glycan array binding signal (z-score),[3],0.011
same,glycan array binding signal (z-score),[4],-0.081
same,glycan array binding signal (z-score),[5],-0.47
same,glycan array binding signal (z-score),[6],-0.471
same,glycan array binding signal (z-score),[7],-0.28
same,glycan array binding signal (z-score),Man(b1-4)GlcNAc,-0.448
same,glycan array binding signal (z-score),[8],-0.715
same,glycan array binding signal (z-score),[9],0.245
same,glycan array binding signal (z-score),[10],4.15
same,glycan array binding signal (z-score),[11],-0.205
same,glycan array binding signal (z-score),Neu5Ac(a2-3)GalNAc,-0.323
same,glycan array binding signal (z-score),[12],-0.459
same,glycan array binding signal (z-score),[13],-0.309
same,glycan array binding signal (z-score),[14],-0.518
same,glycan array binding signal (z-score),[15],-0.061
same,glycan array binding signal (z-score),[16],2.67
same,glycan array binding signal (z-score),[17],-0.919
same,glycan array binding signal (z-score),[18],-0.045
same,glycan array binding signal (z-score),[19],-0.096
same,glycan array binding signal (z-score),[20],-0.585
same,glycan array binding signal (z-score),Neu5Ac(a2-8)Neu5Ac,-0.05
same,glycan array binding signal (z-score),[21],15.8
same,glycan array binding signal (z-score),[22],-0.782
